High-throughput results as filed in PubChem.
T cruzi growth-1: T. cruzi proliferation inhibition; 77,000 compounds, 5.9% hits; T. cruzi beta-gal in NIH3T3, GalScreen luminescence, 90 h; inhibition, % at 8.34 µM;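 active means mean inhibition above about 93%, with at least 55% of replicates each passing it, limit read from the data, passing the limit was not always enough; inconclusive means only one of those two conditions holds; inactive means neither condition holds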
Pf Dd2 growth: blocks growth of Plasmodium falciparum Dd2 parasites | activity change, % at 10 µM | 94,000 compounds, 2.3% hits | P. falciparum Dd2 growth, SYBR Green, 72 h; hits give low values; in the data active means activity change below about -80%; inconclusive means no clear call, values can overlap the other calls
C diff growth: inhibitors of Clostridium difficile growth; Clostridium difficile clinical isolate growth, OD600, 24 h; hits give low values; growth activity, negative = inhibition, % at 16 µg/mL (by protocol); 86,000 compounds, 0.25% hits; AID 1259249;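 active means mean growth activity at or below -80% and every replicate also at or below -80%; inconclusive means mean at or below -80% but some replicate above -80%; inactive means mean growth activity above -80%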;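 further: 0% = DMSO wells and -100% = levofloxacin 16 µg/mL wells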
T cruzi growth-2: Trypanosoma cruzi proliferation inhibition; shares compounds with T cruzi growth-1; T. cruzi beta-gal in NIH3T3, GalScreen luminescence, 90 h; inhibition, % at 8.35 µM; 5,600 compounds, 72% hits; AID 651739;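 active means mean replicate inhibition above about 95% and at least 55% of replicates individually reaching it, limit read from the data; inconclusive means only one of the two criteria is met; inactive means neither criterion is met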
T cruzi growth-3: inhibitors of T. cruzi proliferation; T. cruzi beta-gal in NIH3T3, GalScreen luminescence, 90 h; 5,600 compounds, 21% hits; inhibition, % at 2.09 µM; shares compounds with T cruzi growth-1;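 active means mean inhibition above about 95%, with at least 55% of replicates also reaching it, limit read from the data; inconclusive means meets just one of the two conditions; inactive means meets neither condition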;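 further: plate controls were neutral control median for no effect and positive control median for full effect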
NIH3T3 tox: cytotoxicity in mouse NIH/3T3 fibroblasts | shares compounds with T cruzi growth-1 | NIH/3T3 viability, CellTiter-Glo ATP luminescence, 90 h | cytotoxicity (signal decrease), % at 8.35 µM | 5,600 compounds, 14% hits | AID 651742;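 active means mean signal decrease across replicates above about 35% based on untreated-well scatter, with enough replicates individually passing, limit read from the data; inconclusive means no rule stated though some were filed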;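 further: 0% = median of neutral control wells and 100% = median of positive control wells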
3T3 cytotox 2: NIH/3T3 (mouse) viability loss. NIH/3T3 viability, CellTiter-Glo ATP luminescence, 90 h. 5,600 compounds, 56% hits. shares compounds with T cruzi growth-1. inhibition, % at 24.9 µM;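 active means mean loss of cell viability signal at or above a set limit, and enough replicates individually reaching it; inconclusive means meets only the mean limit or only the replicate share; inactive means meets neither condition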;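 further: 0% = median of neutral control wells and 100% = median of positive control wells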
* hit, by the source's call; ? = inconclusive; . = no result given. Compounds with a hit are over-represented: about 6.8% of the library has one in this group of screens.

SMILES	T cruzi growth-1	Pf Dd2 growth	C diff growth	T cruzi growth-2	T cruzi growth-3	NIH3T3 tox	3T3 cytotox 2
C[C@@H]1CN([C@H](C)CO)C(=O)c2cc(N(C)C)ccc2O[C@@H](C)CCCCO[C@@H]1CN(C)Cc1ccc(C(=O)O)cc1	8	35	3	.	.	.	.
C/C=C/c1ccc([C@@H]2[C@H](CO)N(CCC(F)(F)F)C23CN(C(=O)CN(C)C)C3)cc1	.	-35	-5	.	.	.	.
C[C@@H]1CCCCO[C@@H](CN(C)S(=O)(=O)c2ccc(F)cc2)[C@@H](C)CN([C@@H](C)CO)C(=O)c2cc(NS(=O)(=O)c3ccc(Cl)cc3)ccc2O1	103*	-73	0	103*	74	3	53*
C[C@H](CO)N1C[C@H](C)[C@@H](CN(C)S(=O)(=O)c2ccc(F)cc2)OCCCC[C@H](C)Oc2ccc(NS(=O)(=O)c3ccc(Cl)cc3)cc2C1=O	100*	-43	-8	?	?	48*	27*
COc1ccc(S(=O)(=O)N(C)C[C@@H]2OCCCC[C@H](C)Oc3ccc(NS(=O)(=O)c4cccs4)cc3C(=O)N([C@H](C)CO)C[C@@H]2C)cc1	-8	-39	1	.	.	.	.
COc1ccccc1C#Cc1ccc2c(c1)O[C@H](CN(C)Cc1cncnc1)[C@H](C)CN([C@@H](C)CO)S2(=O)=O	94	-43	-3	.	.	.	.
C/C=C/c1ccc2c(c1)O[C@@H](CN(C)Cc1ccccc1F)[C@H](C)CN([C@@H](C)CO)S2(=O)=O	116*	-22	22	96*	90	57*	105*
C[C@H](CO)N1C[C@H](C)[C@H](CN(C)C(=O)Nc2cccc3ccccc23)OCCCC[C@H](C)Oc2ccc(NC(=O)Nc3ccc(C(F)(F)F)cc3)cc2C1=O	10	-29	-2	.	.	.	.
C[C@H]1CN([C@@H](C)CO)C(=O)c2cccc(NS(=O)(=O)c3ccc(Cl)cc3)c2O[C@H]1CN(C)Cc1ccc(C(=O)Nc2ccccc2N)cc1	104*	-89*	0	90	81	6	39*
Cc1noc(C)c1S(=O)(=O)Nc1ccc2c(c1)C(=O)N([C@H](C)CO)C[C@@H](C)[C@H](CN(C)S(=O)(=O)c1ccc(Cl)cc1)OCCCC[C@@H](C)O2	104*	?	9	107*	82	15	9
CC(C)C#Cc1ccc([C@@H]2[C@H](CO)N3CCCCN(S(=O)(=O)Cc4ccccc4)C[C@@H]23)cc1	102*	-63	1	104*	72	47*	105*
C[C@H](CO)N1C[C@H](C)[C@H](CN(C)Cc2ccc(C(=O)O)cc2)Oc2c(NC(=O)c3nc4ccccc4s3)cccc2C1=O	29	-18	2	.	.	.	.
COc1ccc(C#Cc2cnc3c(c2)C(=O)N([C@@H](C)CO)C[C@@H](C)[C@@H](CN(C)C)O3)cc1	74	-58	-7	.	.	.	.
COc1ccc(NC(=O)N(C)C[C@H]2Oc3c(NS(=O)(=O)c4cn(C)cn4)cccc3C(=O)N([C@@H](C)CO)C[C@H]2C)cc1	12	8	0	.	.	.	.
C[C@H]1CN([C@@H](C)CO)C(=O)Cc2cc(NC(=O)NC3CCCCC3)ccc2O[C@@H]1CN(C)C(=O)Nc1cccc2ccccc12	21	9	-8	.	.	.	.
COc1cccc(-c2ccc(C3[C@@H]4CN(C(=O)Nc5ccccc5F)C[C@H]3N4)cc2)c1 (stereo partly drawn)	.	-31	36	.	.	.	.
COc1ccccc1NC(=O)N[C@H]1C=C[C@H](CC(=O)N2CCC(Cc3ccccc3)CC2)O[C@H]1CO	.	13	-9	.	.	.	.
COCC(=O)N1CCCCN2[C@H](CO)[C@@H](c3ccc(-c4ccc(C)cc4)cc3)[C@H]2C1	-8	14	-7	.	.	.	.
COCC(=O)N1CC2(CCN(Cc3nccs3)CC2)c2c(n(C)c3cc(OC)ccc23)[C@H]1CO	.	-11	-3	.	.	.	.
CC(C)CC#Cc1ccc2c(c1)O[C@H](CN(C)Cc1cccnc1)[C@H](C)CN([C@H](C)CO)S2(=O)=O	106*	.	-2	104*	82	32	103*
Cc1ccccc1S(=O)(=O)N1C[C@H](O)COC[C@@H]2O[C@H](CC(=O)N3CCCCC3)CC[C@H]21	21	2	.	.	.	.	.
Cc1ccc(S(=O)(=O)N(C)C[C@H]2Oc3c(NC(=O)Nc4ccc(C(F)(F)F)cc4)cccc3C(=O)N([C@H](C)CO)C[C@@H]2C)cc1	85	-63	10	.	.	.	.
O=C(Nc1ccc2c(c1)[C@@H]1C[C@H](CC(=O)N3CCc4ccccc4C3)O[C@@H](CO)[C@@H]1O2)C1CCC1	44	-23	3	.	.	.	.
COc1ccc(S(=O)(=O)Nc2cccc3c2O[C@@H](CN(C)Cc2ccc(C(=O)Nc4ccccc4N)cc2)[C@H](C)CN([C@H](C)CO)C3=O)cc1	.	-34	8	.	.	.	.
COc1cccc(S(=O)(=O)N[C@@H]2CC[C@H](CC(=O)NC3CCC3)O[C@@H]2CO)c1	-14	5	0	.	.	.	.
SMILES	T cruzi growth-1	Pf Dd2 growth	C diff growth	T cruzi growth-2	T cruzi growth-3	NIH3T3 tox	3T3 cytotox 2
C[C@@H]1CCCCO[C@@H](CN(C)Cc2ccc3c(c2)OCO3)[C@@H](C)CN([C@H](C)CO)C(=O)c2cc(NC(=O)Nc3ccc4c(c3)OCO4)ccc2O1	41	4	.	.	.	.	.
OC[C@@H]1[C@@H](c2ccccc2)C2(CN(CCC(F)(F)F)C2)N1Cc1ccccc1	.	-79	27	.	.	.	.
Cc1ccccc1S(=O)(=O)N1CCCCN2[C@@H](CO)[C@@H](c3ccc(C#CCN(C)C)cc3)[C@@H]2C1	99*	-53	2	107*	89	?	103*
C[C@H]1CCCCO[C@@H](CN(C)C(=O)Nc2ccc(C(F)(F)F)cc2)[C@@H](C)CN([C@@H](C)CO)C(=O)c2cc(NC(=O)C3CCCCC3)ccc2O1	97*	-83*	0	104*	105*	7	2
C[C@H](CO)N1C[C@H](C)[C@H](CN(C)Cc2ccc3c(c2)OCO3)Oc2ccc(NC(=O)Nc3ccccc3)cc2CC1=O	-22	19	-12	.	.	.	.
C[C@H]1CN([C@@H](C)CO)C(=O)Cc2cc(NC(=O)Nc3ccc4c(c3)OCO4)ccc2O[C@@H]1CN(C)C(=O)Nc1cccc2ccccc12	4	14	-2	.	.	.	.
C[C@H](CO)N1C[C@H](C)[C@@H](CN(C)Cc2ccc(-c3ccccc3)cc2)Oc2ccc(NS(=O)(=O)c3ccc(Cl)cc3)cc2C1=O	96	7	7	.	.	.	.
C[C@@H]1CCCCO[C@@H](CN(C)C(=O)C2CCCCC2)[C@H](C)CN([C@@H](C)CO)C(=O)c2cc(NC(=O)Nc3cccc4ccccc34)ccc2O1	116*	-2	-4	104*	73	-15	8
COc1ccccc1-c1ccc2c(c1)O[C@@H](CN(C)S(=O)(=O)c1ccc(C)cc1)[C@@H](C)CN([C@@H](C)CO)S2(=O)=O	127*	-54	12	105*	105*	53*	44*
C[C@H]1CN([C@@H](C)CO)C(=O)c2cc(NS(=O)(=O)c3ccc(Cl)cc3)ccc2O[C@@H]1CN(C)Cc1ccc(-c2ccccc2)cc1	111*	48	22	103*	21	-2	104*
C=CCOC(=O)[C@@]12O[C@]3(COC[C@H](c4ccccc4)N3C1=O)[C@@H]1C(=O)N(c3ccccc3)C(=O)[C@@H]12	.	.	-5	.	.	.	.
CC(C)C#Cc1ccc2c(c1)O[C@@H](CN(C)C(=O)c1ccccc1)[C@H](C)CN([C@H](C)CO)S2(=O)=O	99*	-76	-8	104*	46	46*	39*
C[C@H](CO)N1C[C@H](C)[C@@H](CN(C)C(=O)Nc2ccc(F)cc2)Oc2ccc(NS(=O)(=O)c3cn(C)cn3)cc2CC1=O	5	12	2	.	.	.	.
C[C@@H]1CN([C@H](C)CO)C(=O)Cc2cc(NS(=O)(=O)c3ccc(F)cc3)ccc2O[C@H]1CN(C)C(=O)Nc1ccc(C(F)(F)F)cc1	25	-16	1	.	.	.	.
